{"source": "PubChem BioAssay AID1578", "about": "(Sanford-Burnham Center for Chemical Genomics, 2009)", "note": "Screen size: about 290,000 compounds; about 3,000 (1%) were called active. Only a selection was taken, and actives are over-represented in it overall. Values without a mark were called inactive. Rule as the data show it: active = inhibition mostly above about 36% (no sharp cut-off); inactive = mostly below about 34%."}
{"experiment": "inhibition of NOD1-driven NF-kB reporter – cell-based, luminescence, uHTS, primary screen (AID 1578);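 also: HEK-293T reporter cells stimulated with the NOD1 agonist gamma-tri-DAP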", "settings": "NOD1-driven NF-kB luciferase reporter cells, at 4 µM, hits give high values"}
{"molecule": "COc1ccc(-n2c(=O)c(CCC(=O)N(C)Cc3ccccc3C)nc3ccccc32)cc1", "inhibition": "-8.4%"}
{"molecule": "COc1ccc(CNC(=O)c2ccc(C(C)(C)C)cc2)cc1", "inhibition": "-24.6%"}
{"molecule": "CS(=O)(=O)c1ccc2nc(NC(=O)c3cccc(Cl)c3)sc2c1", "inhibition": "-1.3%"}
{"molecule": "O=C(Nc1ccccc1-c1nnc(SCc2ccc(Cl)cc2)o1)c1ccccc1", "inhibition": "5.6%"}
{"molecule": "CCC/C(C)=C/c1ccc(CC)cn1", "inhibition": "12.7%"}
{"molecule": "CCCCCC1=NN2C(=O)CC(=O)N=C2S1", "inhibition": "11.6%"}
{"molecule": "O=C1CCc2cc(S(=O)(=O)N3CCN(c4cccc(C(F)(F)F)c4)CC3)ccc2N1", "inhibition": "-6.5%"}
{"molecule": "Nc1c(-c2ccccc2)c(CSc2nc3ccccc3[nH]2)nn1-c1cccc(C(=O)O)c1", "inhibition": "-21.3%"}
{"molecule": "Cc1nn(Cc2c(F)c(F)c(F)c(F)c2F)c(C)c1NC(=O)c1c([N+](=O)[O-])c(C)nn1C", "inhibition": "10.1%"}
{"molecule": "N[C@@H](Cc1cc(I)c(Oc2ccc(O)c(I)c2)c(I)c1)C(=O)O", "inhibition": "14.2%"}
{"molecule": "CC(C)(C)C(=O)COC(=O)c1cc2ccccc2cc1O", "inhibition": "-26.6%"}
{"molecule": "Brc1ccc(-c2nc(-c3ccncc3)no2)cc1", "inhibition": "-20.7%"}
{"molecule": "Cc1ccc2cccc(N)c2n1", "inhibition": "-43.8%"}
{"molecule": "Cc1ccc(CNC(=O)CCS(=O)(=O)c2cc3c(cc2Cl)NC(=O)CO3)o1", "inhibition": "-10.7%"}
{"molecule": "O=C(Nc1cccnc1Oc1ccc(Cl)cc1)c1cccc2ccccc12", "inhibition": "-9.2%"}
{"molecule": "COc1ccc(/C=N/NC(=O)CSc2ccccc2)cc1OC", "inhibition": "-7.9%"}
{"molecule": "c1coc(CNc2nc(-c3ccncc3)cs2)c1", "inhibition": "-35.7%"}
{"molecule": "CSc1ccc(CN2CCC(Cc3ccccc3)CC2)cc1", "inhibition": "80.3% (active)"}
{"molecule": "C=CCN1C(=O)C(CC(=O)O)SC1=Nc1ccc(N=Nc2ccccc2)cc1", "note": "(centres undefined)", "inhibition": "-20.5%"}
{"molecule": "COc1ccc(C(=O)/C=C/C(=O)N(CC(=O)NC2CCCCC2)Cc2cccs2)c(O)c1", "inhibition": "36.2%"}
{"molecule": "C[C@@H]1CC=C[C@H]2[C@H]1C(=O)N(Cc1ccccc1)[C@H]2c1ccc(-c2ccoc2)cc1F", "inhibition": "-2.6%"}
{"molecule": "Cc1c(C)c2c(OCC(=O)N3CCC(C(=O)O)CC3)cc3c(c2oc1=O)CCC(C)(C)O3", "inhibition": "-8.2%"}
{"molecule": "CC(=O)n1c2ccccc2c2ccccc21", "inhibition": "11.7%"}
{"molecule": "O=C(Nc1ccc(OC(F)F)c(Cl)c1)Nc1ccc2c(c1)OCO2", "inhibition": "-34.5%"}
{"molecule": "COc1cc(C(=O)Nc2scc(-c3ccc(C)cc3)c2C(=O)O)cc(OC)c1OC", "inhibition": "12.7%"}
{"molecule": "Cc1cc(C)c2[nH]c(O)c(N=NC(=S)NCC3CCCO3)c2c1", "note": "(centres undefined)", "inhibition": "-5.7%"}
{"molecule": "O=C(CSc1nc2ncc(Br)cc2[nH]1)c1ccc([N+](=O)[O-])cc1", "inhibition": "-15.6%"}
{"molecule": "Cn1c(SCC(=O)NC2CCCCC2)nnc1-c1cccc(N)c1", "inhibition": "46.1% (active)"}
{"molecule": "O=C(c1ccccc1)N1CCCCC(Cl)C1=O", "note": "(centres undefined)", "inhibition": "-29.3%"}
{"molecule": "COc1ccc(C(=O)NCCNc2ccc([N+](=O)[O-])cc2)cc1", "inhibition": "-51.3%"}
{"molecule": "CC(C)NC(=O)NC(=O)COC(=O)c1cc[n+]([O-])cc1", "inhibition": "-6.6%"}
{"molecule": "CCC(=O)c1ccc(Oc2ccc(C(=O)c3ccc(C)cc3)cc2[N+](=O)[O-])cc1", "inhibition": "40.1%"}
{"molecule": "COC(=O)c1ccc(Cl)c(NC(=O)c2ccc(-c3ccccc3)cc2)c1", "inhibition": "6%"}
{"molecule": "COCC(=O)N(Cc1cc2cc(OC)ccc2[nH]c1=O)c1ccc(C)cc1", "inhibition": "-12.1%"}
{"molecule": "CCN(CC)S(=O)(=O)c1ccc(OC)c(NC(=O)CC2CCCC2)c1", "inhibition": "-26.7%"}
{"molecule": "COc1ccccc1/C=C/C(=O)/C=C/c1ccccc1O", "inhibition": "94.3% (active)"}
{"molecule": "N#CC(C#N)=c1ccc2c(c1)N1C3=C(CCCC3)CC3CCCCC31N=2", "note": "(centres undefined)", "inhibition": "7%"}
{"molecule": "CCC(C)Sc1nc(O)c(Cc2ccccc2)c(=O)[nH]1", "note": "(centres undefined)", "inhibition": "6.4%"}
{"molecule": "O=C(OCCC1Oc2cccnc2NC1=O)c1ccc(Cl)cc1", "note": "(centres undefined)", "inhibition": "-29.2%"}
{"molecule": "CC1=CC(C)(C)Nc2ccc(OC(=O)CN3C(=O)c4ccccc4C3=O)cc21", "inhibition": "21.8%"}
{"molecule": "Cc1ccc(S(=O)(=O)CC(=O)c2ccccc2)cc1", "inhibition": "-10%"}
{"molecule": "COc1ccc(CN(C)S(=O)(=O)c2nnc(NC(=O)c3cccc(F)c3)s2)cc1OC", "inhibition": "4.4%"}
{"molecule": "CCN(C(=O)Cn1c(=O)oc2ccccc21)C1CCS(=O)(=O)C1", "note": "(centres undefined)", "inhibition": "-9.7%"}
{"molecule": "COc1cccc(CNC(=O)CCC(=O)N2CCSc3ccccc32)c1OC", "inhibition": "5.1%"}
{"molecule": "O=C(O)c1ccccc1C(=O)Nc1ccc(Br)c(C(F)(F)F)c1", "inhibition": "-11.4%"}
{"molecule": "COc1ccccc1OCCCCN1CCC(C)CC1", "inhibition": "-6.9%"}
{"molecule": "CN(CCO)S(=O)(=O)c1ccc2c(c1)C(=NO)c1cc(S(=O)(=O)N(C)CCO)ccc1-2", "inhibition": "-16%"}
{"molecule": "O=C(NNS(=O)(=O)c1ccc([N+](=O)[O-])cc1)C(=O)Nc1cccc(C(=O)O)c1", "inhibition": "-14.5%"}
{"molecule": "N/C(=N\\OCc1ccc([N+](=O)[O-])cc1)c1ccncc1", "inhibition": "-27.7%"}
{"molecule": "CCNC(=S)N/N=C(\\C)c1ccc2ccccc2c1OC(F)F", "inhibition": "-20.3%"}
{"molecule": "Oc1ccc(C[C@@H]2CNC(=S)N2CCCCC2CCCCC2)cc1", "inhibition": "-30.3%"}
{"molecule": "c1cn(CCCNc2ncnc3sc4c(c23)CCC4)cn1", "inhibition": "29.2%"}
{"molecule": "CC(C)Nc1nnc(SCC(=O)Nc2ccc(F)cc2)s1", "inhibition": "-8.4%"}
{"molecule": "CC(Oc1ccc(Cl)cc1Cl)c1nc(-c2ccc(NC(=O)c3ccccn3)cc2)no1", "note": "(centres undefined)", "inhibition": "-18.6%"}
{"molecule": "COc1ccc(C2C(C#N)=C(N)OC3=C2C(=O)CCC3)cc1Cn1nc(C)c([N+](=O)[O-])c1C", "note": "(centres undefined)", "inhibition": "-8.7%"}
{"molecule": "O=C(NC(=S)Nc1nc(-c2cccc([N+](=O)[O-])c2)cs1)c1ccccc1Cl", "inhibition": "-36.4%"}
{"molecule": "COc1ccc(/C=C2\\Sc3ccc(C(=O)NCc4cccnc4)cc3N(C)C2=O)cc1OC", "inhibition": "42.3% (active)"}
{"molecule": "O=C(CCSc1ccccc1)NCCSCc1ccccc1", "inhibition": "-33.8%"}
{"molecule": "CCOC(=O)N(NC(=O)C(O)(c1ccccc1)c1ccccc1)c1ccccc1", "inhibition": "-25.2%"}
{"molecule": "O=C(NCc1ccccc1)c1cnsn1", "inhibition": "-16.6%"}
{"molecule": "COc1cccc(CNCc2ccc(OC)cc2OC)c1", "inhibition": "3.1%"}
{"molecule": "Cn1cnc([N+](=O)[O-])c1S(=O)(=O)c1ccc(Cl)cc1", "inhibition": "-30.1%"}
{"molecule": "COc1ccc2nc(NC(=O)C3CCCN(S(=O)(=O)c4cccc5nonc45)C3)sc2c1", "note": "(centres undefined)", "inhibition": "-1.6%"}
{"molecule": "COc1ccc(CC(=O)OCN2C(=O)c3ccccc3C2=O)cc1", "inhibition": "0.1%"}
{"molecule": "Nc1ccc(Oc2cc(N)cc(Oc3ccccc3)c2)cc1", "inhibition": "-12.3%"}
{"molecule": "CCOn1c(-n2nc(C)cc2C)nc2ccccc2c1=O", "inhibition": "0.7%"}
{"molecule": "Cc1ccc(C(=O)/C=C/c2cc(Br)cc(Br)c2O)o1", "inhibition": "89.5% (active)"}
{"molecule": "CCN(C(=O)CSc1nncs1)c1c(N)n(Cc2ccccc2)c(=O)[nH]c1=O", "inhibition": "4.6%"}
{"molecule": "CNc1ccc(/C=C2\\CSc3ccccc3C2=O)cc1[N+](=O)[O-]", "inhibition": "73.4% (active)"}
{"molecule": "CCc1c(C)c(C#N)c2nc3ccccc3n2c1N(C)C", "inhibition": "2%"}
{"molecule": "Clc1ccc(COn2c(-c3ccc(Cl)cc3)nc3ccccc32)cc1", "inhibition": "-31.8%"}
{"molecule": "CC(=O)N1CCOc2cc(S(=O)(=O)N3CCN(c4ccccc4)CC3)c(Cl)cc21", "inhibition": "-30.8%"}
{"molecule": "O=C(NNC1=Nc2cccc3cccc1c23)c1ccc(Br)cc1", "inhibition": "85.4% (active)"}
{"molecule": "O=C(CN1CCCCC1)Nc1cccc(Oc2ccccc2)c1", "inhibition": "-5.2%"}
{"molecule": "O=C(c1ccncc1)N1CCc2ccccc2C1", "inhibition": "-32.9%"}
{"molecule": "O=C(Nc1cccc2[nH]ncc12)c1ccc(F)cc1", "inhibition": "-0.2%"}
{"molecule": "CC(C)CC(=O)NC(C)C(c1cccs1)N1CCOCC1", "note": "(centres undefined)", "inhibition": "-10.9%"}
{"molecule": "O=C(/C=C/c1ccccc1)Nc1cc(C(=O)O)cc(C(=O)O)c1", "inhibition": "-46.3%"}
{"molecule": "CC(C)C[C@H](NC(=O)c1nc[nH]c1C(=O)NCc1ccccc1)C(=O)OC(C)(C)C", "inhibition": "-11.1%"}
{"molecule": "CC(C)N(c1ccccc1)c1ccc(NC(=O)CCl)cc1", "inhibition": "95.4% (active)"}
{"molecule": "Cn1c(N)c(C(=O)Nc2c(Cl)cccc2Cl)sc1=S", "inhibition": "-11.3%"}
{"molecule": "Cc1ccc(NC(=O)Cc2ccccc2)c(C)c1", "inhibition": "-29.9%"}
{"molecule": "O=C1N(c2ccccc2)C[C@@H]2C[C@@H](c3cc4ccccc4o3)N3CCC[C@@]123", "inhibition": "98% (active)"}
{"molecule": "O=C(Nc1cccc(Cl)c1)c1cc(N=Nc2ccc([N+](=O)[O-])cc2Cl)ccc1O", "inhibition": "95.3% (active)"}
{"molecule": "Cc1cc(N2CCN(c3nc(-c4ccccc4)cs3)CC2)c2ccccc2n1", "inhibition": "-3.1%"}
{"molecule": "CN(C)CCCn1c(N)c(C#N)c2nc3ccccc3nc21", "inhibition": "5.6%"}
{"molecule": "N#C/C(=C(/O)c1ccc([N+](=O)[O-])cc1)c1nc2ccccc2[nH]1", "inhibition": "3.7%"}
{"molecule": "O=C1c2ccccc2NC(c2ccccc2F)N1NS(=O)(=O)c1ccccc1", "note": "(centres undefined)", "inhibition": "-13%"}
{"molecule": "COC(=O)c1c(NC(=O)COC(=O)CNC(=O)c2ccco2)sc(C)c1C", "inhibition": "-14.8%"}
{"molecule": "O=c1oc2ccccc2cc1-c1ccc(O)cc1", "inhibition": "54.1%"}
{"molecule": "COCCn1c(C)cc(C(=O)CSc2nc3ccccc3s2)c1C", "inhibition": "54%"}
{"molecule": "O=C(Nn1cc(C(=O)Nc2ccc(F)cc2F)c2ccccc2c1=O)c1cnccn1", "inhibition": "-21.1%"}
{"molecule": "CCOc1ccc(/C=N/NC(=O)c2ccc(CSc3nc4ccccc4[nH]3)cc2)cc1", "inhibition": "66.9% (active)"}
{"molecule": "CC(c1ccon1)N(C)Cc1c(C(=O)N(C)Cc2ccccc2)nc2ccccn12", "note": "(centres undefined)", "inhibition": "-38.7%"}
